From PubChem BioAssay AID1069 (NMMLSC, 2008)
Activity calls are given as the source filed them.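 Rule for the calls: active = high combined rank on largest and smallest cell-count-weighted shift across three tests, rank score above 45, floors 50 and 25 (some results past the limit were not filed as active); inactive = the rest.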

Test: LNCaP granularity increase inducers, single-point recheck – cell-based, side scatter shift, flow cytometry, confirmation (AID 1069);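 note: LNCaP human prostate cancer cells in low-serum medium with charcoal-stripped FBS; percent of cells with raised granularity gated so DMSO controls show 10%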
Details: LNCaP differentiation, 4 d, stronger effect = higher value

SMILES | side scatter shift (at 100 µM) | side scatter shift (side scatter shift, at 10 µM) [%]
Cc1cc(C)c2c(=O)n(CC(=O)NCCCN3CCN(c4ccccc4F)CC3)sc2n1 | 20% (inactive) | 6.8
CN1CCN(CCCNC(=O)c2cc3c(-c4ccc(Cl)cc4)nn(C)c3s2)CC1 | 14.3% (active) | 57
CC(C)(O)c1cn(-c2nonc2N)nn1 | 10.4% (inactive) | 5.4
COCCn1cc(C(=O)N2CCCC(C)C2)c2c3ccccc3n(C)c2c1=O (stereo not given) | 22.8% (inactive) | 3.2
CCn1c(C(=O)NCCCN2CCc3ccccc3C2)cc2sccc21 | 12.5% (inactive) | 14.8
CCOC(=O)C1=C(O)CCn2c1nc1ccccc12 | 18% (inactive) | 3.3
CCOc1ccccc1NC(=O)c1nc[nH]c1C(=O)Nc1ccccc1OCC | 40% (inactive) | 6.05
O=C(Cc1coc(-c2ccc(F)cc2)n1)N1CCOCC1 | 9.7% (inactive) | 2.15
Cc1oc(-c2cccc(Cl)c2)nc1CN1CCCC(C(=O)NC(C)c2ccc3c(c2)OCCO3)C1 (stereo not given) | 0% (inactive) | 1.65
O=C(NCCCN1CCN(c2ccccc2F)CC1)C1CCC(=O)N1C1CCCCC1 (stereo not given) | 8% (inactive) | 4.05
COc1ccc(CN2C(=O)C(O)(CC(=O)c3c(C)n[nH]c3C)c3ccccc32)cc1OC (stereo not given) | 9.9% (inactive) | 6.45
Cc1oc(-c2ccc(Cl)cc2)nc1CN1CCC(C(=O)N2CCN(Cc3ccccc3)CC2)CC1 | 33.3% (active) | 53.7
Oc1c(CN2CCCCC2)cc(COCc2ccccc2)c2cccnc12 | 5.7% (active) | 51.2
O=C(NCCCN1CCN(c2cccc(Cl)c2)CC1)c1cccc(N2CCCC2=O)c1 | 50.5% (active) | 7.7
CCN(CC)CCNC(=O)c1nn(-c2ccc(C)cc2)c(=O)c2c1c1ccccc1n2C | 50% (inactive) | 5.55
O=C(NCCCN1CCN(c2cccc(Cl)c2)CC1)c1nc(-c2ccncc2)no1 | 36.1% (inactive) | 2.15
Cc1cccc(-c2nc(CN3CCCC(C(=O)NC4CCC(C)CC4)C3)c(C)o2)c1 (stereo not given) | 40% (inactive) | 5.9
CCN(CCCNS(=O)(=O)c1ccc2c(c1)oc(=O)n2C)c1cccc(C)c1 | 22.2% (inactive) | 4.85
CN(C)c1ccc(-c2nn3c(-c4ccc(Cl)cc4Cl)nnc3s2)cc1 | 50% (inactive) | 4.15
Cc1cc(=O)oc(C)c1C(=O)NCCCN1CCN(c2ccc(F)cc2)CC1 | 8.5% (inactive) | 5.05
CCN(CC)CCNC(=O)c1cc2c(-c3ccc(Cl)cc3)nn(C)c2s1 | 24% (inactive) | 64.8
O=C(CSc1nc2c(c(=O)n1-c1ccc(F)cc1)SCC2)NCC1CCCO1 (stereo not given) | 19.8% (inactive) | 3.9
CCn1c(=O)cc(SCC(=O)NCCCN2CCN(c3ccc(F)cc3)CC2)c2ccccc21 | 14.3% (inactive) | 21.6
CCc1ccc(-c2nc(CN3CCC(C(=O)N4CCN(c5ccccn5)CC4)CC3)c(C)o2)cc1 | 30% (inactive) | 32.4
CCn1c(=N)n(CC(O)COc2cccc(C)c2)c2ccccc21 (stereo not given) | 0% (inactive) | 9.75
COc1ccccc1NC(=O)c1nc[nH]c1C(=O)Nc1ccccc1OC | 50.5% (inactive) | 5.65
Cc1noc(C)c1S(=O)(=O)N1CCC(C(=O)NCCN2CCC(C)CC2)CC1 | 12.7% (inactive) | 4.95

SMILES | side scatter shift (at 100 µM) | side scatter shift (side scatter shift, at 10 µM) [%]
CCOC(=O)C1CCCN(C(=O)Cn2cccc2C(=O)c2ccccc2)C1 (stereo not given) | 6% (inactive) | 2.5
Cc1ccc(Cl)cc1N1CCN(C(=O)c2cc3c(=O)n(C)c4ccccc4c3n2C)CC1 | 12.9% (inactive) | 22.5
Cc1nnc(NCc2n[nH]c(=O)c3ccccc23)c2ccccc12 | 46.8% (inactive) | 6.5
COc1ccc(-c2coc3c(CN4CCCCC4)c(O)c(CN4CCCCC4)c(O)c3c2=O)cc1 | 28.6% (inactive) | 3.3
CCc1ccc(CNC(=O)CN2C(=O)COc3ccccc32)cc1 | 9% (inactive) | 5.7
Cc1oc(-c2cccc(Cl)c2)nc1CN1CCCC(C(=O)NCCCN2CCOCC2)C1 (stereo not given) | 27.3% (inactive) | 23.6
c1cncc(-c2nc3ccccc3o2)c1 | 10.2% (inactive) | 2.9
Cc1ccc(S(=O)(=O)NCCCCC(NC(=O)OC(C)(C)C)C(=O)O)cc1 (stereo not given) (tested in a mixture with another compound) | 8.9% (inactive) | 5.45
Cc1oc(-c2ccc(Cl)cc2)nc1CN1CCC(C(=O)NCc2ccco2)CC1 | 37.1% (inactive) | 9.6
COc1ccc2cc3cc(C(=O)Nc4ccccc4N4CCN(C)CC4)oc3nc2c1 | 68.3% (active) | 42.7
CC(=O)c1cccc(NC2c3ccccc3C(=O)N2Cc2ccc3c(c2)OCO3)c1 (stereo not given) | 24% (inactive) | 4.25
CCCS(=O)(=O)N1CCCC(C(=O)NCCCN2CCN(c3ccccc3F)CC2)C1 (stereo not given) | 35.5% (inactive) | 5.95
COc1ccccc1CNC(=O)C1CCN(Cc2nc(-c3cccc(Cl)c3)oc2C)CC1 | 33.3% (inactive) | 3.35
CCOC(=O)C1CCN(c2nc3ccccc3nc2C(C#N)C(=O)OCCOC)CC1 (stereo not given) | 11.8% (inactive) | 3.1
Cn1cc(CNC(=O)C2c3ccccc3Oc3ccccc32)cn1 | 7.3% (inactive) | 3
CCCc1ccc(Oc2cn[nH]c2-c2ccc(O)c(C)c2O)cc1 | 40% (inactive) | 4.85
COc1ccc(CCNC(=O)C2CCN(Cc3nc(-c4ccccc4C)oc3C)CC2)cc1OC | 0% (inactive) | 20
Cc1ccc(-n2nc3cc(Cl)c(NC(=O)c4ccco4)cc3n2)cc1 | 20.7% (inactive) | 2.8
Cc1oc(-c2ccccc2F)nc1CN1CCC(C(=O)NC2CCCCCCC2)CC1 | 16.7% (inactive) | 9.45
CCOC(=O)c1[nH]c(C)c(C(=O)N2CCc3ccccc32)c1C | 7.7% (inactive) | 15.4
Cc1ccc(C)c(N2CCN(CCCNC(=O)Cn3cc4c(n3)CCC(C)C4)CC2)c1 (stereo not given) | 20% (inactive) | 25.6
COc1ccc(-n2c3c(cc(C(=O)N4CCC(C)CC4)c2=O)C(=O)CC(C)(C)C3)cc1 | 20% (inactive) | 1.8
COc1ccc(-c2cc(C(F)(F)F)nc(N3CCN(Cc4ccccc4)CC3)n2)cc1OC | 51.3% (active) | 5.3
COc1cc2nc(N3CCN(C(=O)C4COc5ccccc5O4)CC3)nc(N)c2cc1OC (stereo not given) | 0% (active) | 55.2
Cc1ccc(OCC(O)Cn2c(=N)n(CCN3CCCCC3)c3ccccc32)cc1 (stereo not given) | 23.1% (active) | 65.5
O=C(Nc1ccc2oc(Cc3ccc(Cl)cc3)nc2c1)c1cccnc1 | 17.6% (inactive) | 6.7
O=C(NC1CCCC1)C1CCN(S(=O)(=O)c2cccc3cccnc23)CC1 | 15.9% (inactive) | 1.65

SMILES | side scatter shift (at 100 µM) | side scatter shift (side scatter shift, at 10 µM) [%]
CCCN(CCC)CCNC(=O)C1CCN(Cc2nc(-c3ccc(Cl)cc3)oc2C)CC1 | 76.4% (active) | 74
O=C(NCC1CCCO1)C1CC(c2ccc(Cl)c(Cl)c2)=NO1 (stereo not given) | 8.2% (inactive) | 2.4
c1ccc(CSc2nnc(-c3cccs3)n2Cc2ccco2)cc1 | 20% (inactive) | 6.7
Cc1nc2ncnn2c(C)c1CCC(=O)NCCCN1CCN(c2cccc(Cl)c2)CC1 | 37.9% (inactive) | 8.55
CCOc1cccc(-c2nnc3n2N=C(c2cc(OC)ccc2OC)CS3)c1 | 0% (inactive) | 14.1
C=CCn1c(=N)n(CC(O)COc2ccccc2OC)c2ccccc21 (stereo not given) | 13.8% (inactive) | 2.35
CCOC(=O)N1CCN(S(=O)(=O)c2ccc(C(=O)Nc3nc4ccccc4s3)cc2)CC1 | 11.7% (inactive) | 5.15
CC(C)n1c(=S)[nH]c2c1c(=O)[nH]c(=O)n2C | 8.1% (inactive) | 2.4
CCOc1nc(-c2ccccc2O)nc2ccccc12 | 13.5% (inactive) | 8.8
COc1ccc2c(c1)CCc1c(C(=O)Nc3cc(C)n(Cc4ccc(Cl)cc4)n3)noc1-2 | 37.2% (inactive) | 7.45
CCOc1ccc(-c2cc(C(=O)NCCCN3CCN(CC)CC3)c3ccccc3n2)cc1 | 28.2% (active) | 73
Cc1cc(=O)n2nc(N3CCCC(C(=O)NCc4ccco4)C3)sc2n1 (stereo not given) | 7.4% (inactive) | 4.75
COc1ccc(Cc2nc(-c3ccc(-n4cccc4)cc3)no2)cc1OC | 23.5% (inactive) | 15.8
CCc1ccc(NC(=O)NCCN2CCc3ccccc3C2)cc1 | 0% (inactive) | 8.75
CCOC(=O)c1ccc(-c2n[nH]c(=O)c3ccccc23)cc1 | 10.7% (inactive) | 3.3
CCOC(=O)N1CCN(C(=O)Cc2ccc(-n3c(=O)[nH]c4ccccc4c3=O)cc2)CC1 | 6.3% (inactive) | 2.6
CCn1c(=O)cc(OCC(=O)NCCCN2CCN(c3cccc(Cl)c3)CC2)c2ccccc21 | 40% (inactive) | 18.3
O=c1c2ccccc2nnn1CSc1nnc2sc3ccccc3n12 | 15.6% (inactive) | 4.8
Cn1c(=O)cc(SCC(=O)NCCCN2CCN(c3ccccc3F)CC2)c2ccccc21 | 70.5% (active) | 12.8
Cc1cccc(-c2nc(CN3CCCC(C(=O)NC4CCCCCC4)C3)c(C)o2)c1 (stereo not given) | 41.2% (inactive) | 10.8
O=C(O)C1CCCCC1C(=O)Nc1cnn(Cc2ccccc2)c1 (stereo not given) | 19% (inactive) | 5.15
CCn1c(=O)cc(OCC(=O)O)c2ccccc21 | 31.8% (inactive) | 6.7
c1ccc(N2CCN(c3nnc(Cc4cccnc4)c4ccccc34)CC2)nc1 | 17.5% (inactive) | 8
CN(C)CCCN1c2ccccc2CCc2ccc(Cl)cc21 | 20.9% (active) | 48.4
COc1cccc(-c2cc(C(=O)N3CCN(C(c4ccccc4)c4ccccc4)CC3)no2)c1 | 9.8% (inactive) | 2.7
OCc1nc2ccccc2n1CCCOc1ccccc1 | 6.7% (inactive) | 5.1
